# Experimental data as given in the supplement of paper PMC3334620.
# Whole data set: some 33,000 sequences, median “E-score (-0.5 to 0.5)” near -0.012, cut for the highest 2% near 0.29. Shown is part of a subset that was picked to be rich in the highest values.
# Molecular target: T1, Ybr033w (UniProt P38073)
# T1 sequence: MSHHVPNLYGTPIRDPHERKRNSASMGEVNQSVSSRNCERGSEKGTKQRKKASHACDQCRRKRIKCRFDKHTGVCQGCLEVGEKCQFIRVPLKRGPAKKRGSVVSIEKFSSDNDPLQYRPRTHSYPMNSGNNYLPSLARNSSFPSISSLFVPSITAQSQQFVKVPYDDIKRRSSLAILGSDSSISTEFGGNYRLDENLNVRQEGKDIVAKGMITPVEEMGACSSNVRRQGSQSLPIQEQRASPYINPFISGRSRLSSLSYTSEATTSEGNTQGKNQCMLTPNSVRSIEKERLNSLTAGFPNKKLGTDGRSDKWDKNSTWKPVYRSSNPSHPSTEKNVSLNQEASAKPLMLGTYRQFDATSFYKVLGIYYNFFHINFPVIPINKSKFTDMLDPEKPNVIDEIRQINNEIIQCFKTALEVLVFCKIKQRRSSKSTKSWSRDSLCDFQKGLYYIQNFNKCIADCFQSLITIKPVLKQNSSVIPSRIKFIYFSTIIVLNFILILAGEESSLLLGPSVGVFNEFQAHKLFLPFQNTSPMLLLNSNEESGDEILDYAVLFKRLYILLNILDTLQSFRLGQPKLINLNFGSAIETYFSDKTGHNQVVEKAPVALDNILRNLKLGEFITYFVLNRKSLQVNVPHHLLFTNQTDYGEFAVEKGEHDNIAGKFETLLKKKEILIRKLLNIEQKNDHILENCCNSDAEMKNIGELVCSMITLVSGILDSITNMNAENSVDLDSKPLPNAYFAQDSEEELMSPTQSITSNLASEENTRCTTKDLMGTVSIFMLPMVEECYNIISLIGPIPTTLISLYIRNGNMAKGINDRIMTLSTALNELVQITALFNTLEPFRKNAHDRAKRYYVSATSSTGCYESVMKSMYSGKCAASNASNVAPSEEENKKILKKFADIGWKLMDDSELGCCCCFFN
# Assay: PBM E-score (8-mer binding enrichment) (E-score (-0.5 to 0.5)); higher = stronger / more preferred TF binding
# Details: protein concentration: 200 nM; construct: GST-full length
# Method in brief: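 Full-length yeast transcription factors or their DNA-binding domains, GST-tagged and expressed with PURExpress, were applied at about 100-200 nM to universal all-10-mer Agilent arrays. These arrays had been made double-stranded by primer extension on fresh or once-stripped slides. Detection used fluorescent anti-GST, normalisation used masliner, and E-scores for ungapped eight-base words pooled with reverse complements came from the Universal PBM Analysis Suite.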
row,Sequence,PBM E-score
1,AATCAAGC,0.0885
2,GGATAAAC,0.456
3,CTATTTAA,0.022
4,GAAAATAA,0.304
5,TTAGTAAA,0.301
6,CCAGATCG,-0.0568
7,AAAGCTAG,0.103
8,GTTCTGCA,-0.173
9,CACCTCAC,0.0264
10,GTTTGATA,0.177
11,AATTTTCA,0.252
12,AAGTGAAA,0.29
13,CGCACTAA,0.0977
14,TATATACA,0.24
15,TAGTATCA,0.319
16,TAAAATTA,0.288
17,AGGGTAAG,0.0154
18,AAAACTTC,0.176
19,AGTGTTGC,0.0949
20,CTCATCAG,0.0236
21,ATTTAGGC,0.117
22,ACTATTTC,0.237
23,AATTGATC,0.354
24,CATGTAAG,-0.0133
25,ACAATATC,0.293

row,Sequence,PBM E-score
1,CGTCAAAA,0.108
2,GGGGCTCA,-0.219
3,ACTCCCCT,-0.002
4,AGTTGGAC,-0.0273
5,ACGGAACC,-0.0347
6,CAATTATC,0.365
7,AAAGCAAT,0.16
8,GTAATTAA,0.105
9,CGCCCAGA,-0.174
10,CATTGTAC,0.0182
11,CAGTAATA,0.317
12,GAGAATGA,0.122
13,ACGAATAC,0.0881
14,TTCCAGAA,0.294
15,AGTAGTTA,0.0431
16,CGGATGAA,0.371
17,GGAACGAA,0.104
18,CTATAATA,0.156
19,CTGCACCC,-0.204
20,AGAATAAG,0.14
21,CCTTTTCC,-0.15
22,CACTTGTC,-0.0719
23,AAAAATTG,0.221
24,CCCGCCTC,-0.17
25,GGAAGAAC,0.461

row,Sequence,PBM E-score
1,GCAAATTA,0.106
2,AATTACGA,0.277
3,AATAAATG,0.194
4,CTAGACCC,-0.194
5,AAAAGTAT,0.13
6,AGGATCAG,-0.166
7,TTATATAA,0.411
8,CTAGTAAA,0.242
9,CGAGTGGC,-0.32
10,TATTTAAA,0.301
11,ATATGAGC,-0.0174
12,GGAAAATA,0.414
13,GAGATTAA,0.182
14,ATCATTTA,0.336
15,CCTGCTCA,-0.156
16,CTCTGGCC,-0.15
17,CAGCAAAC,-0.0765
18,AATTTAAG,0.211
19,CACTAATG,0.0973
20,GTTATCCA,0.0783
21,GAAAAAGC,0.239
22,GATTAAGA,0.213
23,CTTTGTTC,0.111
24,AATTGTCC,0.163
25,GGGGAAAA,0.208

row,Sequence,PBM E-score
1,GTTAAATA,0.278
2,AATAGTAG,0.201
3,ATTCCACG,-0.0625
4,ATACCTAA,0.316
5,CAACTATG,0.102
6,ATTTCCTA,0.101
7,CACGCGCG,-0.0876
8,TAAAATAA,0.261
9,GAATATCC,0.227
10,TGGATTAA,0.38
11,AAATGTTC,0.346
12,GTTTTCCA,0.215
13,CGATATTC,0.123
14,ACAATAAT,0.341
15,CTCTCTCC,-0.21
16,AAGCGCAG,0.127
17,CTTGTGCC,-0.354
18,AATAGGAC,0.0355
19,CTACTAAC,0.222
20,CCCAGTGA,-0.194
21,GAATTTTA,0.295
22,ACACTCAC,0.0907
23,GGAATTCA,0.288
24,CGAGACCA,-0.0425
25,CGCAGGGA,-0.202

row,Sequence,PBM E-score
1,AAGAAATT,0.281
2,ACATACAT,0.226
3,ATTAATTG,0.268
4,CAATACTC,0.193
5,CGTAATTA,0.29
6,GACTTATC,-0.152
7,ACGATTAA,0.141
8,CATTTATC,0.278
9,TCCCTAAA,0.0945
10,AACTAATG,0.29
11,ACAATATG,0.199
12,AGGAACAT,0.399
13,CAAAGACA,0.0541
14,CTAAACAA,0.112
15,AAAATTTA,0.269
16,GAAATTCA,0.228
17,TATTCTGA,0.0151
18,ATGGATAA,0.259
19,ACCTTGGC,-0.0759
20,AGCACTGC,-0.022
21,CTATATCC,0.159
22,AAGGTTTG,0.227
23,GCACTGTA,0.0862
24,CATTATTC,0.213
25,AATGTAAG,0.288

row,Sequence,PBM E-score
1,AGCTTGCC,-0.231
2,CCGATTAG,-0.131
3,GGCTACCA,-0.203
4,AAATAATT,0.388
5,ATACAATC,0.0522
6,AAATATCT,0.295
7,GGGAATAC,-0.0369
8,ATTCTCCG,0.305
9,CACAGAGC,-0.121
10,TATGGCAA,-0.151
11,ACTACTAA,0.173
12,ATTTATTA,0.293
13,ATTATCGC,0.319
14,ATAGTAAA,0.277
15,ACCGGAAA,0.151
16,CACCTAGC,-0.236
17,AAAATACG,0.171
18,CTAATAAA,0.28
19,GCTGCTAC,-0.175
20,GTGGAAAC,-0.0663
21,AGCAAAAT,0.2
22,AAACTTCA,0.293
23,ACGAAGAC,-0.177
24,ATTTTATC,0.325
25,AATTGACG,-0.0634

row,Sequence,PBM E-score
1,GATGCTCA,-0.113
2,AAAAAATA,0.278
3,CGGAGGGA,-0.057
4,AATTTAAC,0.245
5,AACAAACT,0.341
6,CCATGGGA,-0.0942
7,AATTATCG,0.308
8,ATAATCGG,0.162
9,AAAATACC,0.315
10,AAGTAATG,0.141
11,CTTTCTCC,-0.103
12,AAATTAAC,0.251
13,AGGTAGGC,-0.147
14,AAACGGAC,-0.102
15,CCGGGCAG,-0.122
16,GATTATCA,0.19
17,GCATAATA,0.198
18,GATGTTCC,0.412
19,AAAGTTCC,0.132
20,GACATCAA,0.0415
21,ACTCCTCC,-0.182
22,CATACTGA,0.212
